Source: PubChem (The Scripps Research Institute Molecular Screening Center)
Sampled rows, rich in hits. Any-hit rate of the full collection: about 2.4%.
CHRM1 antagonist: human M1 muscarinic receptor antagonists, primary screen, CHO-K1 cells, Fluo-8 calcium fluorescence, 1536-well; Muscarinic acetylcholine receptor M1 (Homo sapiens), P11229; inhibition, % at 3 µM; AID 588852, 2011; CHO-K1 hM1, ACh EC80 antagonist; hit rate 1.3% among 360,000;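 active means percent inhibition above its own plate's cutoff, namely the mean of that plate's compound wells plus 3 SD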;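 further: peak over basal fluorescence ratio during 140 s after agonist addition; 0% = ACh EC80 plus DMSO and 100% = DMSO alone without agonist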
Target sequence (P11229 whole entry, looked up): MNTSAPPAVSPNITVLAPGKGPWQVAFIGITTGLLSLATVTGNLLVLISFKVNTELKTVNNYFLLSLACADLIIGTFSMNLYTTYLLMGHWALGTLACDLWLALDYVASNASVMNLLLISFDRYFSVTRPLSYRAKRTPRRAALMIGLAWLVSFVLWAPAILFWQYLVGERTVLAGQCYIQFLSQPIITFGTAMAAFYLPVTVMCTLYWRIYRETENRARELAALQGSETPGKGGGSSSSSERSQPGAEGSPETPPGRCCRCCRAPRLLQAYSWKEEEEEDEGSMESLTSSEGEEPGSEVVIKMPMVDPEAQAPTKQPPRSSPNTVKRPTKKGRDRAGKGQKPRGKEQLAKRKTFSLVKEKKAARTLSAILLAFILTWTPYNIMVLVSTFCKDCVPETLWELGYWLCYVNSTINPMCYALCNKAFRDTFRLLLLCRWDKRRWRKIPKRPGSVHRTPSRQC
M1 ag parental: counter-screen for M1 agonists: effect in parental CHO-K1 cells; Fluo-8 calcium fluorescence; scaled to maximal ATP response, vehicle zero; activation, % at 3 µM; hit rate 0.48% among 360,000; AID 602248, 2012; in the data active means activation above about 15%;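 further: untransfected CHO-K1 host cells lacking M1 receptor as counterscreen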
CHO-K1 Ca PAM: nonselective calcium activators in parental CHO-K1 cells, primary screen, counter-screen for M1 PAM project, cell-based, Fluo-8 calcium fluorescence, full deck, 1536-well; AID 602247, 2012; ATP EC20; 0% at ATP EC20, 100% at ATP max; activation, % at 3 µM; hit rate 0.02% among 360,000;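 active means activation above the run cutoff, the mean activation of all test compounds plus 3 SD, cut at about 40% in these data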;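 further: peak over basal fluorescence ratio in a 140 s read after ATP addition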
CHO-K1 Ca antag: nonselective inhibitor or artifact in parental CHO-K1 cells; ATP-induced calcium, Fluo-8 fluorescence; inhibition, % at 3 µM; hit rate 0.6% among 360,000;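 active means inhibition above a per-plate cutoff, the plate's mean sample inhibition plus 3 SD, cut at about 24% in these data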;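 further: 0% = DMSO plus EC80 ATP and 100% = DMSO alone without ATP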
CHRM1 agonist: human M1 muscarinic receptor agonists, primary screen, Fluo-8 calcium fluorescence, CHO-K1 cells, HTS; CHO-K1 hM1, agonist mode; 0% DMSO, 100% acetylcholine EC100; AID 588814, 2011; activation, % at 3 µM; hit rate 0.33% among 360,000;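 active means activation above the run's mean compound activation plus 3 SD, cut at about 16% in these data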;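 further: peak over basal fluorescence ratio within a 140 s kinetic read after compound addition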
CHRM1 PAM: human M1 muscarinic receptor positive allosteric modulators, primary screen, CHO-K1 cells, Fluo-8 calcium fluorescence, 1536-well; activation, % at 3 µM; AID 588819, 2011; hit rate 0.088% among 360,000; CHO-K1 hM1, ACh EC20; 0% = ACh EC20, 100% = maximal ACh; in the data active means activation above about 19%, passing the limit was not always enough
* hit, by the source's call; . = no result given.

SMILES | CHRM1 antagonist | M1 ag parental | CHO-K1 Ca PAM | CHO-K1 Ca antag | CHRM1 agonist | CHRM1 PAM
Cn1c(CCNC(=O)c2ccccc2F)nnc1SCc1nc2ccccc2c(=O)[nH]1 | -46 | 0 | 13 | -31 | 4 | 30*
CC(C)c1nnc(NC(=O)COc2ccc3c(c2)OCO3)s1 | -16 | 2 | 19 | -11 | -8 | 9
CCOc1ccc(N=C2NC(=O)S/C2=C\c2ccc(N(C)C)cc2)cc1 | 7 | 3 | 12 | 2 | -2 | 1
COc1ccc([N+](=O)[O-])cc1N(CC1CO1)S(=O)(=O)c1ccc(C)cc1 (configuration not stated) | 1 | 3 | 6 | 0 | -10 | -3
O=C(c1[nH]c(C(F)(F)F)nc1-c1ccccc1)N1CCN(c2c(Cl)cncc2Cl)CC1 | -2 | 9 | 4 | -2 | 17* | -8
COc1ccc(-c2nc3cc(C)ccn3c2NC(=O)c2c(F)cccc2Cl)cc1 | 2 | 3 | 18 | -3 | -4 | -2
O=C(c1[nH]c(C(F)(F)F)nc1-c1ccccc1)N1CCN(c2ccccc2)CC1 | -20 | 1 | 0 | 9 | 2 | 0
N#Cc1cccc2cccc(S(=O)(=O)N3CCOCC3)c12 | 3 | 4 | -12 | 26* | -4 | 4
CCOc1ccc2[nH]c(=O)c(C(c3nnnn3C3CCCCC3)N3CCN(CC)CC3)cc2c1 (configuration not stated) | 22* | 3 | 20 | -3 | -6 | -20
O=C(c1ccc(CSc2nc3ccncc3[nH]2)cc1)N1CCN(c2cccc(Cl)c2)CC1 | 36* | 10 | 1 | 9 | -5 | -20
Cc1occc1C(=O)N1CCCC(Nc2ccc(F)c(F)c2)C1 (configuration not stated) | -11 | 16* | 7 | 13 | -1 | 6
O=C(Nc1cccc(-c2cn3cccnc3n2)c1)Nc1ccccc1F | -2 | 5 | 16 | -12 | -3 | 6
Cc1noc(C)c1CSCC(=O)Nc1nc(-c2ccc(F)c(F)c2)cs1 | 35* | 6 | -24 | 17 | -1 | -16
COc1cccc(NC(=O)Cc2c(O)c3ccccc3[nH]c2=O)c1 | -13 | 0 | -6 | 25* | -1 | 9
CC[C@H](C)[C@H]1CNC(=S)N1CC1CCN(CCC(C)(C)C)CC1 | -4 | 0 | 2 | -11 | -8 | 4
O=C(c1ccoc1)N1CCCC(Nc2ccc(F)c(F)c2)C1 (configuration not stated) | 10 | 0 | -17 | 5 | -2 | -2
O=C(CN1CCN(S(=O)(=O)c2ccc(F)c(F)c2)CC1)Nc1ccccc1C(=O)NC1CC1 | 1 | 5 | 3 | -19 | -2 | -3
FC(F)Oc1ccc(-c2c[n+]3c(n2-c2ccccc2)CCCCC3)cc1 | -5 | 0 | -3 | -3 | -7 | 0
CCN1/C(=C/c2ccc3cc(C)ccc3[n+]2CC)Sc2cc(C)ccc21 | 67* | 22* | -15 | 43* | 26* | -18
Cc1cc(F)ccc1-c1cc(C(=O)NCc2ccc(C(F)(F)F)cc2)[nH]n1 | 9 | 16* | 26 | 3 | 32* | 1
O=C(NCC(c1ccco1)N1CCCC1)c1ccc(S(=O)(=O)Nc2ccc(F)cc2)cc1 (configuration not stated) | 50* | 6 | 3 | -4 | -1 | -25
CCOCC(=O)N1CCCC(C(=O)OCC)C1 (configuration not stated) | 101* | 0 | 5 | 3 | 0 | 0
Cn1c(/C=C/N2CCOCC2)c(C(=O)c2ccc(Br)cc2)c(=O)n(C)c1=O | 1 | 0 | 2 | 5 | -1 | 1
Cc1c(NC(=O)/C(=C/c2cccs2)c2cccs2)c(=O)n(-c2ccccc2)n1C | 54* | 0 | 11 | -7 | -11 | -27
CCCCn1nnnc1C(c1ccccc1)N1CCN(C(C)=O)CC1 (configuration not stated) | . | 1 | 10 | -14 | . | .
CCCS(=O)(=O)C(=C(Nc1ccc(OC)cc1)Nc1ccc(OC)cc1)S(=O)(=O)CCC | -6 | 0 | 22 | -6 | -5 | 6
CN(Cc1ccccc1)C(=O)COC(=O)Cc1ccc(Cl)cc1 | -5 | 0 | 4 | -4 | -3 | 1
